Activity calls are given as the source filed them.

One experiment addresses Albumin (Bos taurus) (UniProt P02769). The experiment is described as follows: compounds binding labelled BSA control protein – biochemical, small-molecule microarray, Alexa647 label, 635/667 nm fluorescence, artefact control for SMM control protein annotation, profiling panel (AID 1118).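 Note: score merges 667 nm emission intensity and signal-to-noise per printed compound spot.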 The conditions noted are these: BSA-A647 binding, fluorescence 635 nm, higher = more signal.

Experiment [1] in a line: probe aXIP binding to arrayed compounds – biochemical, NeuroSMM set, 635/667 nm fluorescence, primary screen (AID 1119).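 Note: probe is the protein aXip251-270 applied at 1 µg/mL to compound-printed slides; binding of probe to printed compounds measured as 667 nm fluorescence plus signal to noise.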 Conditions: small-molecule microarray, higher = more signal, called active from +8 up or from −8 down.
Experiment [2] in a line: probe aNOTCH3 binding on compound microarray – biochemical, small-molecule microarray, 635/667 nm fluorescence, primary screen (AID 1120).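 Note: probe is a biotin-tagged antibody raised against NOTCH3 rather than NOTCH3 protein; score merges spot fluorescence near 667 nm with spot signal to noise.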 The conditions noted are these: higher = more signal.
Experiment [3] can be described thus: probe aNOTCH2 binding on compound microarray – biochemical, small-molecule microarray, 635/667 nm fluorescence, primary screen (AID 1121).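 Note: score merges feature fluorescence read at 667 nm with its signal to noise.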 Conditions: higher = more signal.
In experiment [4] the target is Carbonic anhydrase 2 (Homo sapiens) (UniProt P00918). The experiment is described as follows: compounds binding carbonic anhydrase 2 – biochemical, small-molecule microarray, Alexa647-labelled CAII, profiling panel (AID 1122). The conditions noted are these: CAII-A647 binding fluorescence, higher = more signal.
Experiment [5] in a line: COS7 lysate on small-molecule microarray, probe aHis, 635 nm (AID 1123).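 Note: z-score combines 667nm fluorescence intensity with signal-to-noise per printed compound spot.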 Conditions: COS7 cell lysate, fluorescence, higher = more signal.
A short description of experiment [6]: probe aLAP1 signal on lysate-treated microarray – cell lysate, small-molecule microarray, COS7 lysate, primary screen (AID 1124).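 Note: lysate comes from COS7 cells expressing LAP1 and is applied at 0.3 µg/mL; score merges spot fluorescence near 667 nm with signal-to-noise over triplicate slides.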 Conditions: probe aLAP1, fluorescence, higher = more signal.
For a further experiment, the system named is Sam68 (KHDRBS1). The experiment is described as follows: compounds binding KHDRBS1 protein – biochemical, small-molecule microarray, 635 nm fluorescence, primary screen (AID 1125).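 Note: score merges 667 nm channel intensity with signal to noise over triplicate slides.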 Conditions: higher = more signal.
For experiment [7], the system named is Chordin-like protein 2 (CHRDL2). Kind of experiment: compounds binding chordin-like 2 – biochemical, small-molecule microarray, 635 nm fluorescence, primary screen (AID 1126).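 Note: printed compound slides probed with Chrdl2 protein at 4 µg/mL for 1 h at 4 C; score merges 667 nm emission intensity with signal to noise over three replicate slides.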 Conditions: fluorescence 635 nm, higher = more signal.
Experiment [8] addresses Concanavalin-A (Canavalia ensiformis) (UniProt P02866). The experiment is described as follows: compounds binding concanavalin A lectin – biochemical, small-molecule microarray, Alexa647 label, 635 nm, artefact control for SMM control protein annotation, primary screen (AID 1127).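 Note: z combines 667 nm emission intensity with signal-to-noise across three replicate slides.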 The conditions noted are these: ConA-A647 binding fluorescence, higher = more signal.
Experiment [9] can be described thus: compounds binding Alexa647 anti-His antibody – biochemical, small-molecule microarray, 635 nm fluorescence, artefact control for SMM control protein annotation, primary screen (AID 1128).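 Note: score merges feature fluorescence with signal-to-noise for each printed compound spot.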 The conditions noted are these: higher = more signal.
The subject of experiment [10] is Human papillomavirus type 1a E7 protein (residues 1-88). Kind of experiment: HPV1a E7 small-molecule binders, primary screen, biochemical, small-molecule microarray, residues 1-88, 635 nm (AID 1129). The conditions noted are these: small-molecule microarray binding, fluorescence 635 nm; higher = more signal.
Experiment [11] addresses Focal adhesion kinase 1 (Homo sapiens) (UniProt Q05397). The experiment is described as follows: PTK2 protein binding on printed compound slides – biochemical, small-molecule microarray, 635/667 nm fluorescence, BSA, DTT, primary screen (AID 1130).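 Note: composite of spot emission at 667 nm and signal to noise over triplicate slides.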 Conditions: 635 nm fluorescence, higher = more signal.
Experiment [12] concerns Fibrinogen (Alexa647-labelled). The experiment is described as follows: Alexa647-fibrinogen binding to printed small molecules – biochemical, small-molecule microarray, 635/667 nm fluorescence, artefact control for SMM control-protein annotation, profiling panel (AID 1131).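 Note: z-score merges 667 nm fluorescence with per-spot signal-to-noise over triplicate slides.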 The conditions noted are these: fibrinogen-A647 binding fluorescence, higher = more signal.
Experiment [13] deals with Follistatin (Homo sapiens) (UniProt P19883). Kind of experiment: FST protein binding to printed compounds – biochemical, small-molecule microarray, 635/667 nm fluorescence, primary screen (AID 1132). Conditions: 635 nm fluorescence, higher = more signal.
Sequence of Follistatin (Homo sapiens) (P19883 whole entry, looked up): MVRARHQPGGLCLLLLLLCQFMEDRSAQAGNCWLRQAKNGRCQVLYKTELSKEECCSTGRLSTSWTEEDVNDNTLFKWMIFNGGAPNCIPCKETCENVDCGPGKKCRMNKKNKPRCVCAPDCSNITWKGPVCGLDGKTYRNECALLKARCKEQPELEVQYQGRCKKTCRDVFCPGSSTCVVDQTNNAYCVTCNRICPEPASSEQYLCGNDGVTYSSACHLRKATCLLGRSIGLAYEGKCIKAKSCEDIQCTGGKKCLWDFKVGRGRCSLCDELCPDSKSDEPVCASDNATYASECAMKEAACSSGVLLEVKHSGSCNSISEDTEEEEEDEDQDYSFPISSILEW
The target of experiment [14] is Fibroblast growth factor 2 (Homo sapiens) (UniProt P09038). Kind of experiment: basic fibroblast growth factor binding to printed compounds – biochemical, small-molecule microarray, 635/667 nm fluorescence, primary screen (AID 1133). The conditions noted are these: FGF2, fluorescence 635/667, higher = more signal.
Sequence of Fibroblast growth factor 2 (Homo sapiens) (P09038 whole entry, looked up): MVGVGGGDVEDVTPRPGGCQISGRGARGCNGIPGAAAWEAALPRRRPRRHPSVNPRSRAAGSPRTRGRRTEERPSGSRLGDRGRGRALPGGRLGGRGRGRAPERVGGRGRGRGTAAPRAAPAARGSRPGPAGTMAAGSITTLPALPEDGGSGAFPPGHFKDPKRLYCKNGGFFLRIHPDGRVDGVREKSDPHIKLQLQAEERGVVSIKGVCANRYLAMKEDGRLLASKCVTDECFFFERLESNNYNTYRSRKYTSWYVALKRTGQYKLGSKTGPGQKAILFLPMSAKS
Experiment [15] in a line: JC-1 mitochondrial potential readout, lung cancer cells – cell-based, A549, JC-1 fluorescence, basal, 24 h, 100 nL, profiling panel (AID 1138).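 Note: A549 lung adenocarcinoma cells under basal conditions with no added stimulus; test concentration not given here.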 Conditions: higher = more signal.
The test system of a further experiment is Lefty1. Kind of experiment: Lefty1 protein binding to printed compounds – biochemical, small-molecule microarray, 635/667 nm fluorescence, primary screen (AID 1139). The conditions noted are these: fluorescence 635/667, higher = more signal.
Experiment [16] concerns wheat germ agglutinin (Triticum aestivum), Alexa647-labelled. Kind of experiment: Alexa647-WGA lectin binding to printed small molecules – biochemical, small-molecule microarray, 635/667 nm fluorescence, artefact control for SMM control-protein annotation, profiling panel (AID 1140).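 Note: score merges 667 nm feature emission with signal to noise over triplicate slides.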 Conditions: WGA-A647 binding, 635 nm fluorescence, higher = more signal.
Experiment [17] deals with Luciferin 4-monooxygenase (Photinus pyralis) (UniProt P08659). The experiment is described as follows: inhibition of purified Photinus pyralis luciferase – biochemical, luminescence, purified enzyme, 2006 set, primary screen (AID 1141).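 Note: cell-free assay with purified firefly luciferase at 100 ng per well in PBS; test concentration not given here.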 The conditions noted are these: purified firefly luciferase, SteadyGlo luminescence, 30 min; higher = more signal, called active from +8 up or from −8 down.
Sequence of Luciferin 4-monooxygenase (Photinus pyralis) (P08659 whole entry, looked up): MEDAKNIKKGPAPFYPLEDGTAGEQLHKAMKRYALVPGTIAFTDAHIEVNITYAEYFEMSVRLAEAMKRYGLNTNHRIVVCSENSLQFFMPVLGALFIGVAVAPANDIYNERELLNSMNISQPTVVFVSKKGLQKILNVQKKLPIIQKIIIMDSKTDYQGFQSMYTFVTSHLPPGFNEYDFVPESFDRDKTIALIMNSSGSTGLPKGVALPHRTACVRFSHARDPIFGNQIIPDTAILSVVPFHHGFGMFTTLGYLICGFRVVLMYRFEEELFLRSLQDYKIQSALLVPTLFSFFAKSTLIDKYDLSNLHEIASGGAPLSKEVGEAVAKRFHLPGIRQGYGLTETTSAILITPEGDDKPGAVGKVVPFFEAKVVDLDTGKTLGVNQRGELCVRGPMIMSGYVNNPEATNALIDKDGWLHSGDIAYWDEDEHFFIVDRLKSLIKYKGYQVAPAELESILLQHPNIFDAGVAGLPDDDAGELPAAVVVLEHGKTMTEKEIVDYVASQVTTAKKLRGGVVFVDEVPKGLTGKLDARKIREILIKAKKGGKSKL

Sequence of Focal adhesion kinase 1 (Homo sapiens) (Q05397 whole entry, looked up): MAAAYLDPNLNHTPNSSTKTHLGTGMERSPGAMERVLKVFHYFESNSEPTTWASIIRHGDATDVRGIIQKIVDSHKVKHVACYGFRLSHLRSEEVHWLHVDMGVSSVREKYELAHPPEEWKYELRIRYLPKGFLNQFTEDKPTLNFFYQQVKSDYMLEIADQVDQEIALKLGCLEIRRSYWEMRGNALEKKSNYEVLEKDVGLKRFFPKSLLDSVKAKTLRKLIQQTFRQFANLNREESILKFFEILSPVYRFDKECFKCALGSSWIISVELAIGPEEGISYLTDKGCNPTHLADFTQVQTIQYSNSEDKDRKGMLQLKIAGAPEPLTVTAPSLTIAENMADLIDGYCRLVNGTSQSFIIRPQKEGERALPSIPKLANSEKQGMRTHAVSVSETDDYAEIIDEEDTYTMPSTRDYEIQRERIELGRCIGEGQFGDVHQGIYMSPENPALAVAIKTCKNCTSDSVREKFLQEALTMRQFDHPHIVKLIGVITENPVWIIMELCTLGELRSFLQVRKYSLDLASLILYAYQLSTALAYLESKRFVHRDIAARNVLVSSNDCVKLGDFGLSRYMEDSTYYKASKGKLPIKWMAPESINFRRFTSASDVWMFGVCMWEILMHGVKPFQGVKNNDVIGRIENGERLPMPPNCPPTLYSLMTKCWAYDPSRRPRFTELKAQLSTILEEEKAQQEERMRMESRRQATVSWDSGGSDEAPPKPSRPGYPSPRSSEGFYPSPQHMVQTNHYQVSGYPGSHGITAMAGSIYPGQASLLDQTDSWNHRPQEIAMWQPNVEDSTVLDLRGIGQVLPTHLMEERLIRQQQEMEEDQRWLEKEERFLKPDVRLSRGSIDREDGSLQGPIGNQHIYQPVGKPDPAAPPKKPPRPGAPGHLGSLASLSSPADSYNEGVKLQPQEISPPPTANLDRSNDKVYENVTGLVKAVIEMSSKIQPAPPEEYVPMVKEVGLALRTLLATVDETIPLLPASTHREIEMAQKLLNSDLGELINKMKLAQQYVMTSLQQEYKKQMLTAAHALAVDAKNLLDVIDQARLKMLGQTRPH
Sequence of Concanavalin-A (Canavalia ensiformis) (P02866 whole entry, looked up): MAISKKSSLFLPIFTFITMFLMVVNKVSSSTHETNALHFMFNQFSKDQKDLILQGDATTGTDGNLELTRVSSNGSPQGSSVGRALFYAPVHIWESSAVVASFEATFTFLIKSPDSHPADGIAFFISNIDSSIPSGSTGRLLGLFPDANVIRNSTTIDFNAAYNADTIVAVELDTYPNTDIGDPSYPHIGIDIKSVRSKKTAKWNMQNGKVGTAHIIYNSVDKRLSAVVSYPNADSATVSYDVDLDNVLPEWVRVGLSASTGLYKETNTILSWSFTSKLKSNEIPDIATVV
Sequence of Albumin (Bos taurus) (P02769 whole entry, looked up): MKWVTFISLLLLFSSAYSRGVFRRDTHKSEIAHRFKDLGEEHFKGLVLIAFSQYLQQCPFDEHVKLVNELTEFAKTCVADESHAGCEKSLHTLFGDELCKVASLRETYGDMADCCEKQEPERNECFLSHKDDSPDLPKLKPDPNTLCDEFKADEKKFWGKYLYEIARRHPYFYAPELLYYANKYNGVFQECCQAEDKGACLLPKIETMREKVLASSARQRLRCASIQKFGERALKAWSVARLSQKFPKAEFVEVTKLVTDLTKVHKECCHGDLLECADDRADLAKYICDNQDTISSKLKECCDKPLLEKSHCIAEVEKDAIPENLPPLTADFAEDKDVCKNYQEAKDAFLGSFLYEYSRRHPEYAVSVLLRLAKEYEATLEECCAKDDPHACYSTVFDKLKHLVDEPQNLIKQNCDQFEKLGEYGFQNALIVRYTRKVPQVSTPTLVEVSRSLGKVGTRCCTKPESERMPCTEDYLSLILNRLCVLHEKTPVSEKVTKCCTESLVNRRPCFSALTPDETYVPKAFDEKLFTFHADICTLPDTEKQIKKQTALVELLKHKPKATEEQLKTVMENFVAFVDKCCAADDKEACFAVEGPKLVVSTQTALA

As for `O=C(NCCC[N+]1=CC=NC1c1ccccc1)N1CCCc2nc(-c3ccc(Br)cc3)ccc21` (stereo not given), the composite z-score with Albumin (Bos taurus) was 0.452; in [2], -0.222; in experiment [3] it was -0.119; in experiment [4] it was -0.0214; in [5], -0.382; in experiment [6], -0.264. For the same molecule, the composite z-score in the experiment on Sam68 (KHDRBS1) was 0.152; in [7], 0.421; in experiment [8], 0.605; in experiment [9] it was 0.862; in experiment [10] it was -0.493; in [11], 0.183. Moreover, the composite z-score in [12] is 0.692; in experiment [13], 0.733; in [14], 0.208; in the experiment on Lefty1, 0.27; in [16], -0.471. Also, the composite Z-score in experiment [1] is 0.762 (inactive). In addition, the figures for the z-score in experiment [15] and in experiment [17] were 1.76 and 0.395 (inactive), respectively.

`C=CC[C@@H]1C=C[C@H](ON=C(C)CCN2CCCc3nc(C)c(C)cc32)[C@@H](CO)O1`: the composite z-score is -0.858 with Albumin (Bos taurus); 0.712 in experiment [2]; 0.276 in experiment [3]; -0.1 in experiment [4]; 0.735 in experiment [5]; 0.629 in experiment [6]. Moreover, the composite z-score with Sam68 (KHDRBS1) was 1.32; in experiment [7], 1.3; in [8] it was -0.12; in experiment [9] it was 0.229; in experiment [10], 0.736; in [11], 0.817. In addition, the composite z-score in experiment [12] is -0.355; in experiment [13] it was 1.25; in [14], 1; in the experiment with Lefty1, 1.16; in experiment [16], -0.205. The composite Z-score in experiment [1] was 2.94 (inactive). For the same molecule, the results for the z-score in experiment [15] and in experiment [17] were 0.289 and 0.949 (inactive), respectively.

`C[C@H]1CC[C@H]2C(=O)O[C@H](CO)CN2[C@@H]1c1ccc(Br)cc1`: the composite z-score with Albumin (Bos taurus) was 0.167; in experiment [2], 0.0081; in experiment [3], -0.124; in experiment [4], -0.11; in experiment [5], -0.0346; in [6], 0.0438. Also, the composite z-score was 0.424 in the experiment on Sam68 (KHDRBS1); 0.229 in experiment [7]; -0.453 in experiment [8]; -0.15 in experiment [9]; 0.015 in experiment [10]; 0.638 in experiment [11]. Moreover, the composite z-score is 0.0011 in experiment [12]; 0.0723 in experiment [13]; 0.103 in [14]; 0.353 in the experiment with Lefty1; -0.004 in experiment [16]. In experiment [1], the composite Z-score is 0.436 (inactive). Further, the z-score in experiment [15] was 0.69; in experiment [17] it was -0.19 (inactive).

For `CC(C)[C@@H](OCc1ccccc1)[C@H](C)CON=C1[C@H]2CCn3c(=O)n(-c4ccccc4)c(=O)n3[C@H]2[C@H](O)[C@@H]2O[C@H]12`, the composite z-score with Albumin (Bos taurus) is 0.667; in [2] it was -0.0072; in experiment [3] it was -0.0527; in experiment [4] it was -0.0291; in [5], 0.476; in [6], -0.219. Besides, the composite z-score in the experiment with Sam68 (KHDRBS1) is 0.593; in experiment [7], 0.427; in experiment [8], -0.0949; in experiment [9], 2.57; in experiment [10], 0.246; in [11] it was 0.0884. Besides, the composite z-score in experiment [12] was -0.0016; in [13], 0.759; in experiment [14] it was 0.324; in the experiment with Lefty1 it was 0.689; in experiment [16] it was 0.192. In addition, in [1], the composite Z-score is 0.382 (inactive). Besides, the z-score is -0.139 in [15] and 0.0981 (inactive) in experiment [17].

Regarding `COc1ccc(COC(=O)NN=C2C[C@@H](O)[C@@H](O)[C@@H]3[C@@H]4C(=O)N(C5CCCCC5)C(=O)[C@@H]4CC[C@@H]23)cc1`, the composite z-score in the experiment with Albumin (Bos taurus) is 0.157; in experiment [2], 0.289; in [3] it was -0.0256; in [4], -0.143; in experiment [5] it was 0.0678; in [6], -0.253. For the same molecule, the composite z-score in the experiment on Sam68 (KHDRBS1) is -0.0188; in [7], -0.108; in experiment [8], -0.35; in experiment [9], 0.123; in experiment [10], -0.0517; in experiment [11], 0.0581. Moreover, the composite z-score in experiment [12] is 0.0695; in [13], -0.148; in experiment [14] it was -0.373; in the experiment with Lefty1, -0.371; in [16], 0.401. Further, the composite Z-score in [1] is -0.218 (inactive). Further, the z-score in experiment [15] was 0.847; in experiment [17] it was 0.0242 (inactive).

In the case of `CO[C@@H]1COC(=O)CC=C[C@H](C)[C@H](OC)COC(=O)[C@@H]2CCCN2C(=O)CC=C[C@H]1C`, the composite z-score in the experiment with Albumin (Bos taurus) is -0.568; in experiment [2], -0.116; in experiment [3], -0.154; in experiment [4] it was -0.623; in experiment [5] it was -0.301; in experiment [6], 0.569. In addition, the composite z-score in the experiment on Sam68 (KHDRBS1) was 0.442; in experiment [7] it was 1.44; in experiment [8], -0.371; in experiment [9], -0.51; in experiment [10] it was -0.838; in experiment [11], -0.226. Further, the composite z-score was -2.24 in [12]; 1.38 in experiment [13]; 1.69 in experiment [14]; 1.45 with Lefty1; -1.11 in [16]. Moreover, the composite Z-score in [1] is 0.598 (inactive). Also, the z-score is -0.213 in experiment [15] and -0.577 (inactive) in experiment [17].

The values are drawn from PubChem BioAssay.
